# The panel holds about 83,000 compounds, 20% with a hit somewhere; the sample as a whole holds those more often.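 A percent growth of 40 corresponds to 60% growth inhibition; 0 means no net growth; -100 means all cells died. Active threshold: below 10.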 Values without a mark were called inactive. Calls of active or inactive are those of the source.
# Legend:
# Assay in all cases: NCI-60 one-dose screen, 48 h (100 = growth as untreated, 0 = no growth, -100 = all killed)
# Details in all cases: 10 µM
# SK-MEL-2 melanoma = test system: SK-MEL-2 melanoma
# EKVX NSCLC = test system: EKVX NSCLC
# SN12C renal = test system: SN12C renal
# UO-31 renal = test system: UO-31 renal
# TK-10 renal = test system: TK-10 renal
# ACHN renal = test system: ACHN renal
# CAKI-1 renal = test system: CAKI-1 renal
# A498 renal = test system: A498 renal
# CCRF-CEM leukemia = test system: CCRF-CEM leukemia
# MOLT-4 leukemia = test system: MOLT-4 leukemia
Compound,growth (SK-MEL-2 melanoma),growth (EKVX NSCLC),growth (SN12C renal),growth (UO-31 renal),growth (TK-10 renal),growth (ACHN renal),growth (CAKI-1 renal),growth (A498 renal),growth (CCRF-CEM leukemia),growth (MOLT-4 leukemia)
CCOP(=O)(OCC)O[C@H]1CCC(=O)[C@@H]2[C@H]1[C@H]1C[C@@H]3[C@@]4(C)CCCC(C)(C(=O)OC)[C@@H]4CC[C@@]23C=C1C(C)C (some centres not stated),71.3%,41.5%,65.4%,53.5%,83.2%,65.2%,63.2%,91.1%,55.1%,30%
CCOC(=O)C1=C(N)N(c2ccc(C)cc2)C2=C(C(=O)CC(C)(C)C2)C1c1ccccc1OC (configuration not stated),110%,92.2%,99.6%,78.7%,107%,103%,97.7%,102%,99%,106%
COc1ccc(C(=O)NC(=S)N2CCN(c3ncnc4c3cnn4-c3ccccc3)CC2)cc1,57.6%,81.4%,46%,69%,101%,64.3%,28.1%,115%,,58.2%
O=C(Nc1ccc(I)cc1F)c1cc(-c2ccc(F)cc2F)ccc1O,-39.9% (active),0.815% (active),-4.86% (active),-0.556% (active),19.9%,-5.83% (active),-21% (active),-21.3% (active),7.55% (active),-0.655% (active)
C/C(=C\CC/C=C(\C)CC/C=C(\C)CC[C@@H](O)C(C)(C)O)CC/C=C(\C)CC[C@@H](O)C(C)(C)O,52.1%,34.5%,12%,30.5%,64.6%,37.5%,47.4%,73.6%,,0.465% (active)
CC(=O)NS(=O)(=O)c1ccc(NC(=O)CSC2=NC(c3ccccc3)C(C(C)=O)=C(C)N2)cc1 (configuration not stated),115%,104%,111%,91.5%,116%,111%,99.4%,133%,95.4%,109%
COc1ccc(-c2c(N)c(=O)n(C)c3ccccc23)cc1,77.4%,52.4%,52.8%,29.7%,118%,59.4%,62.1%,110%,,37.3%
Cc1ccc(CNC(=O)Cc2ccc3c(c2)CN(C2CCC(=O)NC2=O)C3=O)cc1 (configuration not stated),0.232% (active),54.5%,4.57% (active),-21.3% (active),33.2%,30.5%,52.6%,-9.84% (active),,-24.9% (active)
Cc1ccc2nc(-c3ccc(-c4nnc(SCC(=O)Nc5ccc(Br)cc5)o4)cc3)[nH]c2c1,83.8%,85.1%,51%,51.5%,74.7%,67.8%,76.5%,83.4%,38.2%,15.9%
C=C(c1ccc(OC)c(N)c1)c1cc(C)nc2ccccc12,-23.7% (active),21.5%,6.5% (active),21.4%,78.1%,24.5%,27.1%,118%,,12.5%
CN1CCc2c(sc3ncnc(N/N=C/c4cn(-c5ccccc5)nc4-c4ccc(Cl)cc4)c23)C1,36.3%,19.8%,24.9%,15.4%,49.9%,21.7%,23.8%,94.1%,11.4%,18.2%
COc1ccc([C@H]2C(C(=O)c3ccc(Cl)cc3)C3(N[C@@H]2c2ccccc2)C(=O)Nc2ccc(Cl)cc23)cc1 (some centres not stated),-65.5% (active),4.5% (active),-86.5% (active),-1.98% (active),9.59% (active),1.5% (active),4.6% (active),10.4%,,12.1%
CN1C(=O)/C(=C/c2nccs2)SC1=S,96.9%,80.7%,75.8%,78.7%,162%,88.1%,72.9%,109%,,98.8%
COc1ccc2nc(Cl)c(-c3cc(-c4ccccc4)nc(=O)[nH]3)cc2c1,93.3%,73.3%,42.9%,,96.9%,79%,74.2%,104%,16.4%,-11.4% (active)
